Measured values published in PubChem BioAssay (NCI).
Compounds without any hit were thinned out: in the full panel of roughly 83,000, 20% have a hit.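 In brief: 96-well plates, 48 h treatment, single concentration, percent growth endpoint.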 Activity calls are given as the source filed them. How the source made its calls: active means growth percent below 10; inactive means the rest.

Each compound was assayed on HL-60(TB) leukemia (assay: NCI-60 one-dose screen, 48 h (100 = growth as untreated, 0 = no growth, -100 = all killed)). Settings: 10 µM unless noted.

SMILES | growth
CC(C)(C#N)N1CCN(c2ccccc2Cl)CC1 | 103% (inactive)
O=C1c2cc(Cl)ccc2Oc2cc([N+](=O)[O-])ccc2N1c1ccc(F)cc1F | 76% (inactive)
CC1=C2[C@@H](CC1)[C@]1(C)O[C@@](C3CCCCC3)(C[C@H]1OC(=O)CO)[C@H]2OC(=O)/C=C/c1ccccc1 | 82.5% (inactive)
CCCc1cc2c(cc1CN(Cc1cc3c(cc1CCC)OCO3)C(=N)OCC)OCO2 | 105% (inactive)
COc1cc(C(=O)OCCCCCCCCCCC[P+](c2ccccc2)(c2ccccc2)c2ccccc2)ccc1O | -56% (active)
N#Cc1c(N)n2c(nc1=Nc1ccc([N+](=O)[O-])cc1)sc1cc(Cl)ccc12 | 117% (inactive)
S=c1[nH]nc2sc3ccccc3n12 | 107% (inactive)
NNc1ncnc2cccc(Cl)c12 | 99.9% (inactive)
N#Cc1c(NC(=O)c2cccc(C(F)(F)F)c2)sc2c1CCC(=O)C2 | -8.73% (active)
Cc1nc2c(c(-c3ccccc3)n1)Cc1c(ccc3ccccc13)O2 | 103% (inactive)
COc1cc(-c2csc(NC(=O)c3ccc(N4CCOCC4)c(C(F)(F)F)c3)n2)cc(OC)c1OC | 15.6% (inactive)
Brc1ccc(SSc2ccc(Br)cc2)cc1 | 70.9% (inactive)
C/C(=C\c1ccc([N+](=O)[O-])cc1)C(=O)O | 105% (inactive)
Cc1cc(N2CCCCC2)nc(NCc2cc(Nc3ccnc4cc(Cl)ccc34)ccc2F)n1 | -65.7% (active)
COc1ccc(-c2cc(/C=C3\C(=O)Nc4cc(Cl)ccc43)[nH]n2)cc1 | -11.7% (active)
CCCCCCCCn1ccc2cc(NC(=O)CN3CCN(c4cc(C)nc(Cl)n4)CC3)ccc21 | 83.3% (inactive)
C/C(=N\Nc1nc2ccccc2s1)c1ccncn1 | -19.9% (active)
O=c1ccc2nc(-c3ccccc3)nn(-c3ccccc3)c-2c1 | -45.5% (active)
C#Cc1cccc(Nc2nc3ccc([N+](=O)[O-])cc3nc2Nc2cccc(C#C)c2)c1 | -33.9% (active)
Cc1ccc(=O)n(-c2ccc(Br)cc2F)c1 | 106% (inactive)

SMILES | growth
Cc1ncc(C(=O)Nc2ccc(CN3CCN(C)CC3)c(C(F)(F)F)c2)cc1C#Cc1cnc(N)c2cnccc12 | 16.1% (inactive)
CCCCN(C)N=Nc1ccc(C(N)=O)cc1 | 73.5% (inactive)
COc1cc(CSc2nc3ccc(Cl)cc3c(=O)n2-c2ccccc2)cc(OC)c1OC | 90.8% (inactive)
COc1ccc(C2CC(c3cc(OC)c(OC)c(OC)c3)=NN2c2ccc(S(N)(=O)=O)cc2)cc1 (stereo not given) | 2.23% (active)
CS(=O)(=O)N1CCN(Cc2cc3nc(-c4cccc5[nH]ncc45)nc(N4CCOCC4)c3s2)CC1 (tested in a mixture with another compound) | 5.83% (active)
CCc1c(C)[nH]c(=O)c(C(N)=O)c1C#N | 102% (inactive)
COc1ccc2c(c1)c(-c1nc(-c3c[nH]c4c(Cl)nccc34)cs1)cn2C | 108% (inactive)
CN1CCN(CCCOc2ccc3ncnc(Nc4ccc(OCc5cccc(F)c5)c(Cl)c4)c3c2)CC1 | -42.3% (active)
O=C(Cn1c2ccccc2c2ccncc21)N/N=C/c1cc(O)c(O)c(O)c1 | 85.1% (inactive)
O=C(Nc1ccc(Oc2ccc(F)cc2)c(Cl)c1)c1cccnn1 | 56.3% (inactive)
Cc1cc(C(=O)Nc2cc(Nc3ncccc3-c3ncnc4nc[nH]c34)ccc2F)cc(C(C)(C)C#N)c1 | 26.4% (inactive)
CCN(CC)S(=O)(=O)c1ccc(O)c(NC(=O)c2[nH]c(C)c(C(C)=O)c2CCc2ccc(Cl)cc2)c1 | 39.6% (inactive)
Cn1cc(C=O)c2ccccc21 | 92.8% (inactive)
CCOC(=O)c1c(C)c2c(n1Cc1ccccc1)CSc1cc(C#N)c(=O)[nH]c1-2 | 76.8% [100 µM] (inactive)
Cn1ccnc1C(=O)/C=C/c1ccc(CC(=O)NC2CCCCC2)cc1 | 68.1% (inactive)
COc1cc(-c2nc3ccccc3[nH]2)ccc1OCc1nnc(-c2ccc(Br)cc2)o1 | 84.2% (inactive)
COc1ccc(CC(=O)c2ccc(O)cc2O)cc1 | 106% (inactive)
CN(C)C(=O)c1cc2cnc(Nc3ccc(-c4csc5c(=S)cc(N6CCOCC6)oc45)cc3)nc2n1C1CCCC1 | -30.6% (active)
CCOC(=O)C(Br)=P(c1ccccc1)(c1ccccc1)c1ccccc1 | 94.2% (inactive)
CC1=C(NCCN2CCCC2)C(=O)c2c(OCc3ccc(C(F)(F)F)cc3)cccc2C1=O | -20.6% (active)
